Only some compounds are listed: those with a hit (about 22% of all), similar ones and a draw of the others.
CYP2C9 activ = activators of human CYP2C9 | P11712 | activation factor at 5 µM | actives 1.4% (n = 96,000) | AID 1024 | recombinant CYP2C9, luciferin-H conversion, luminescence; hits give high values; factor 1 = untreated enzyme, 0 = blocked;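 active means activation factor of 2 or more for CYP2C9 at a 5 µM dose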;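 further: 0 = sulfaphenazole-blocked wells and 1 = vehicle-only wells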
Target sequence (P11712 whole entry, looked up): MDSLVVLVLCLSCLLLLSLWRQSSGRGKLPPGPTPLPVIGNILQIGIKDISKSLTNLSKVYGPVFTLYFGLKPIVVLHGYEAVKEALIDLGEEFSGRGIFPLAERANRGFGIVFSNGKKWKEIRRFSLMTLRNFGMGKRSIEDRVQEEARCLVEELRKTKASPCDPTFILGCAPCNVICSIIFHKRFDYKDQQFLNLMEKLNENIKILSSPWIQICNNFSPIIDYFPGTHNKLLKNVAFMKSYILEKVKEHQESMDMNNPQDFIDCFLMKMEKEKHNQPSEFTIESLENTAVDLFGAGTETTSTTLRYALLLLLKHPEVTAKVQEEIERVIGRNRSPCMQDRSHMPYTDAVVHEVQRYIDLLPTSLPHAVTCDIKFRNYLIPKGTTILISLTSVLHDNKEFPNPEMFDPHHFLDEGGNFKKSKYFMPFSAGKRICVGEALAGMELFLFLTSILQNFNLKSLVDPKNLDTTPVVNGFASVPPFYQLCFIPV
CYP2C19 act = increases human CYP2C19 enzyme activity | 96,000 tested, under 10 active | P33261 | recombinant CYP2C19, luciferin-H EGE luminescence; hits give high values; 0 = fully inhibited enzyme, 1 = untreated enzyme | activation factor at 5 µM;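 active means activation factor of at least 2 at 5 µM in the primary screen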;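 further: 0 = wells with 2.5 mM tranylcypromine and 1 = vehicle-only wells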
cytoskel mod = cytoskeleton assembly modification; actives 0.18% (n = 91,000); inhibition, % at 2 µM; AID 836; HUVEC TNFa F-actin phalloidin imaging, high content;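 active means inhibition above the batch mean plus 3 SD and confirmed as a hit by visual image inspection, cut at about 30% in these data, passing the limit was not always enough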
CYP2C19 inh = inhibitors of human CYP2C19. CYP2C19 Supersomes, luciferin-H EGE luminescence, 30 min. P33261. actives 21% (n = 96,000). inhibition, % at 5 µM. AID 778;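 active means CYP2C19 inhibition above a set limit at 5 µM in the primary screen, cut at about 50% in these data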;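 further: plate controls were negative control wells for no effect and 2.5 mM tranylcypromine positive control for full effect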
CYP2C9 inh = blocks human cytochrome P450 2C9 | P11712 | AID 777 | CYP2C9 Supersomes, luciferin-H conversion, luminescence | actives 20% (n = 96,000) | inhibition, % at 5 µM;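 active means blocking of liver enzyme CYP2C9 beyond about 50% at 5 µM, limit read from the data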
E-sel TNF inh = TNF alpha driven E-selectin expression inhibition. HUVEC TNFa-induced E-selectin immunofluorescence, high content. AID 1246. inhibition, % at 2 µM. actives 0.71% (n = 120,000);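 active means inhibition above the batch mean plus 3 SD, and confirmed as a hit on visual image review, cut at about 43% in these data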;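 further: 0% = TNF-stimulated DMSO wells and 100% = unstimulated control wells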
* marks the source's active call; other numbers are inactive results.

Screening Clc1ccc(CSC2=NCCCN2)cc1Cl returned CYP2C9 activ 1.1, CYP2C19 act 0.9, CYP2C19 inh 10 and CYP2C9 inh -5.
For CCn1cc(C(=O)OCC(=O)Nc2cccc(S(=O)(=O)N3CCOCC3)c2)c(=O)c2ccc(C)nc21 the results were CYP2C9 activ 0.3, CYP2C19 act 0.6, cytoskel mod -6, CYP2C19 inh 37, CYP2C9 inh 67* and E-sel TNF inh -15.
For O=C(c1cc(-c2ccncc2)nc2ccccc12)N1CCN(S(=O)(=O)/C=C/c2ccccc2)CC1 the results were CYP2C9 activ 0.2, CYP2C19 act 0.4, cytoskel mod -17, CYP2C19 inh 58*, CYP2C9 inh 80* and E-sel TNF inh -16.
For Cc1c(C)c2cc(Cl)c(OCc3nn[nH]n3)cc2oc1=O the results were CYP2C9 activ 0.1, CYP2C19 act 0.1, cytoskel mod 13, CYP2C19 inh 92*, CYP2C9 inh 94* and E-sel TNF inh 31.
`CCOC(=O)CCn1c(=O)c2c(nc(Br)n2Cc2ccccc2)n(C)c1=O` gave CYP2C9 activ 0.6, CYP2C19 act 0.4, cytoskel mod 6, CYP2C19 inh 60* and CYP2C9 inh 41.
Screening Cc1cc(C)c(C#N)c(Oc2ccc(O)cc2)n1 returned CYP2C9 activ 0.4, CYP2C19 act 0.7, CYP2C19 inh 26, CYP2C9 inh 65* and E-sel TNF inh -11.
`COc1ccc(NC(=O)C2CCN(Cc3cnn(-c4ccccc4)c3-n3cccc3)CC2)cc1OC` gave CYP2C9 activ 0.6, CYP2C19 act 0.9, cytoskel mod 17, CYP2C19 inh 8, CYP2C9 inh 41 and E-sel TNF inh 3.
For COc1ccc(C(=O)/C=C/Nc2ccc(C)cn2)cc1OC the results were cytoskel mod -10 and E-sel TNF inh 6.
`Cc1ccccc1N1CCN(Cc2cccc(C(=O)O)c2)CC1` gave CYP2C9 activ 1.2, CYP2C19 act 1.2, cytoskel mod 26, CYP2C19 inh -19, CYP2C9 inh -18 and E-sel TNF inh 19.
Screening CCOc1ccc2nc(NC(=O)CN3CCN(c4ccccn4)CC3)sc2c1 returned CYP2C9 activ 1, CYP2C19 act 1, cytoskel mod 4, CYP2C19 inh -2, CYP2C9 inh 5 and E-sel TNF inh 7.
For Cc1occc1C(=O)Nc1ccc2c(c1)OCO2 the results were CYP2C9 activ 1, CYP2C19 act 0.5, cytoskel mod -5, CYP2C19 inh 54*, CYP2C9 inh 4 and E-sel TNF inh -4.
O=C(Nc1ccc(Cl)cc1Cl)c1n[nH]c(Cn2cncn2)n1 was read as CYP2C9 activ 0.5, CYP2C19 act 0.5, cytoskel mod -30, CYP2C19 inh 53*, CYP2C9 inh 51* and E-sel TNF inh 5.
CCOC(=O)N1CCN(C(=O)C2CC(c3ccccc3OC)=NO2)CC1 (stereo not drawn) was read as CYP2C9 activ 1.1, CYP2C19 act 0.9, CYP2C19 inh 10 and CYP2C9 inh -11.
`O=C1Nc2ccccc2N(O)N1c1ccc(S(=O)(=O)Nc2ccccn2)cc1` gave E-sel TNF inh 12.
CCC(C)n1cnc2c(c1=O)c1nc3ccccc3nc1n2Cc1ccc(OC)cc1 (stereo not drawn) was read as CYP2C9 activ 0.5, CYP2C19 act 0.7, cytoskel mod -6, CYP2C19 inh 30, CYP2C9 inh 48 and E-sel TNF inh 32.
`CC(C)CCNC(=O)NC(=O)CSc1nnc(-c2ccccc2F)n1N` gave CYP2C9 activ 0.5, CYP2C19 act 0.6, cytoskel mod 4, CYP2C19 inh 44, CYP2C9 inh 54* and E-sel TNF inh -21.
For CCOC(=O)c1[nH]c(C)c(C(=O)N2CCN(c3ccc(F)cc3)CC2)c1C the results were CYP2C9 activ 0.2, CYP2C19 act 0.2, cytoskel mod -6, CYP2C19 inh 79*, CYP2C9 inh 77* and E-sel TNF inh -4.
Cc1cc(-n2[nH]c(C)c(C)c2=O)nc(-c2ccccc2O)n1 was read as CYP2C9 activ 0.9, CYP2C19 act 1, CYP2C19 inh 0, CYP2C9 inh 12 and E-sel TNF inh -34.
`C=CCSc1nnc(NC(=O)CSc2nc3ccccc3o2)s1` gave CYP2C9 activ 0.2, CYP2C19 act 0.4, CYP2C19 inh 59*, CYP2C9 inh 82* and E-sel TNF inh 9.
For CCc1cc2c(SCC(=O)C(C#N)=C3N(C)c4ccccc4N3C)ncnc2s1 the results were CYP2C9 activ 0.4, CYP2C19 act 0.6, cytoskel mod 32, CYP2C19 inh 40 and CYP2C9 inh 62*.
Screening O=C(COC(=O)c1ccc(S(=O)(=O)NCc2ccco2)cc1)NCCC1=CCCCC1 returned CYP2C9 activ 1, CYP2C19 act 1.2, cytoskel mod -37, CYP2C19 inh -22, CYP2C9 inh -3 and E-sel TNF inh 2.
For CCN(CC)CCCNC(=O)C1CCC(=O)N(c2ccc(OC)cc2)C1c1ccc(F)cc1 (stereo not drawn) the results were CYP2C9 activ 1.2, CYP2C19 act 1.2, cytoskel mod 7, CYP2C19 inh -21 and CYP2C9 inh -20.
Screening N#Cc1c(N)c(C(=O)c2ccc(Br)cc2)n2c1CCC2 returned CYP2C9 activ 1, CYP2C19 act 1, cytoskel mod -2, CYP2C19 inh -3 and CYP2C9 inh 2.
For NS(=O)(=O)c1ccc(CCNC(=O)COC(=O)/C=C/c2ccc(Cl)cc2)cc1 the results were E-sel TNF inh 1.
For O=C(NC1=NCCS1)C1CC(=O)N(c2ccc(F)cc2)C1 (stereo not drawn) the results were CYP2C9 activ 0.8, CYP2C19 act 0.9, cytoskel mod -14, CYP2C19 inh 12, CYP2C9 inh 20 and E-sel TNF inh -33.
O=C(COC(=O)C1c2ccccc2Oc2ccccc21)NC1CCS(=O)(=O)C1 (stereo not drawn) was read as CYP2C9 activ 1.3, CYP2C19 act 0.7, cytoskel mod 72*, CYP2C19 inh 32 and CYP2C9 inh -26.
`COc1ccccc1NC(=O)Cn1ncc2c1-c1ccccc1OC2` gave CYP2C9 activ 0.7, CYP2C19 act 0.6, cytoskel mod -9, CYP2C19 inh 37 and CYP2C9 inh 34.
For Cc1ccccc1N1C(=O)C2ON(c3ccccc3)C(c3cccnc3)C2C1=O (stereo not drawn) the results were CYP2C9 activ 0.5, CYP2C19 act 0.3, cytoskel mod -35, CYP2C19 inh 75*, CYP2C9 inh 52* and E-sel TNF inh -1.
O=C(CCCCCn1c(=O)[nH]c2ccccc2c1=O)NCCCN1CCN(c2ccccc2F)CC1 was read as CYP2C9 activ 0.6, CYP2C19 act 0.7, CYP2C19 inh 33 and CYP2C9 inh 44.

From PubChem
